ClpP mod: qHTS Assay for Activators of ClpP; purified B. subtilis ClpP, FRET peptide cleavage, 20 min; Potency, µM (titrated, usually from 57.5 µM); 340,000 tested, 1.9% active; active = well fitted falling curve with a large enough effect; inconclusive = small, poorly fitted or top-dose-only effect; inactive = no such curve, though single readings can be large or run the other way; note: the source files actives as falling curves though it sought activators and does not explain the sign; nearly all actives have a fitted effect of over 65% in size
Target sequence (P80244 whole entry, looked up): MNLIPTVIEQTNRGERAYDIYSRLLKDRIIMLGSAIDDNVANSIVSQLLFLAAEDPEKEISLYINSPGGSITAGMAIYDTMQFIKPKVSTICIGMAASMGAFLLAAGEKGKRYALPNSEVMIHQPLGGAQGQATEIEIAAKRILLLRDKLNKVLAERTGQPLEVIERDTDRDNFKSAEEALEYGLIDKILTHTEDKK
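ClpP 10 microg/mL final, pH 8 Tris/KCl buffer with BSA, glycerol, Tween-20; compound pinned in; FRET-FV substrate; RT 20 min; Ex320/Em430; ΔFRET vs ADEP 5.8 microM, DMSO, no enzyme.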
TDP1 block: qHTS Assay for Inhibitors of Tyrosyl-DNA Phosphodiesterase (TDP1). Tyrosyl-DNA phosphodiesterase 1 (Homo sapiens), Q9NUW8. recombinant TDP1, AlphaScreen DNA substrate cleavage. Potency, µM (titrated, usually from 130 µM), hits mostly inhibitors. 350,000 tested, 0.28% active; note: nearly all actives have a fitted effect of over 40% in size
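AlphaScreen read-out: signal falls as enzyme removes the 3' tyrosine-FITC from a 5'-biotinylated DNA oligo (15 nM, 5 min, RT). Enzyme was E. coli-made recombinant Tdp1 at 1 nM, exposed to compound for 15 min beforehand; beads 10 ug/ml, 10 min.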
TDP1 cell CPT: qHTS for Inhibitors of human tyrosyl-DNA phosphodiesterase 1 (TDP1): qHTS in cells in presence of CPT. chicken DT40 Tdp1-/-;hTDP1 cells + 20 nM CPT, ATP luminescence, 48 h. 420,000 tested, 12% active. AID 686979, 2013. Potency, µM (top dose mostly 46.2 µM), usual class: inhibitors; note: nearly all actives have a fitted effect of over 55% in size
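Cell growth measured by CellTiter-Glo luminescence after a minimum 48 h, 37 C compound exposure with 20 nM CPT in Tdp1-knockout DT40 cells stably expressing hTDP1, seeded 400/well; qHTS titration format.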
DT40 TDP1 no CPT: qHTS for Inhibitors of human tyrosyl-DNA phosphodiesterase 1 (TDP1): qHTS in cells in absence of CPT. 420,000 tested, 15% active. Potency, µM (series often up to 46.2 µM), actives largely listed as inhibitors. AID 686978, 2013. DT40 Tdp1-/- hTDP1 cells, no CPT, ATP luminescence, 48 h; note: nearly all actives have a fitted effect of over 55% in size
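No-CPT arm: Tdp1-/-;hTDP1 DT40 cells (400/well) plus compounds, incubated ≥48 hr at 37 °C. Readout CellTiter-Glo luminescence.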
A number is an active result; - = inactive; ? = inconclusive; . = no result given; ! = not confirmed by another sample; [ ] = dose if it differs, or a comment. Rows were chosen to be rich in hits. Some 17% of all compounds tested hit in one or more screens of this group. Unless noted, calls come from the whole dose curve; as a rule, active = well fitted curve in the direction sought with a large enough effect; inconclusive = small, poorly fitted or top-dose-only effect, or another doubt; inactive = no such curve, though single readings can be large; an effect the other way counts as inactive or inconclusive.

SMILES	ClpP mod	TDP1 block	TDP1 cell CPT	DT40 TDP1 no CPT
Cc1ccc(S(=O)(=O)NCCCCCCNS(=O)(=O)c2ccc(C)cc2)cc1	-	.	?	23µM
N#Cc1cccc(NC(=O)N2CC[C@@]3(CCCN(C(=O)c4ccncc4)C3)C2)c1	.	.	-	-
COc1ccc(C(=O)Nc2ccc3oc(-c4ccc5ccccc5c4)nc3c2)cc1Br	-	-[12.3 µM]	18µM	18µM
CCc1ccc(/C=C2\Oc3ccc(C(=O)OC)cc3C2=O)cc1	-	-	-	?
COc1ccc(C2CC(=O)Oc3cc(C)cc(C)c32)cc1 (stereo not given)	-	-	?	?
COc1cccc(/C=N/Nc2ncnc3scc(-c4ccccc4)c23)c1O	-	-	1.03µM	1.46µM
Nc1nc(CCl)nc(Nc2ccc3ccccc3c2)n1	-	-	12µM	15µM
C=C1CCN([C@H](C(=O)NCc2ccc(Cl)cc2)C(C)C)S(=O)(=O)c2ccccc21	-	-	-	-
C/C(=N\NC(=O)c1ccc(NS(=O)(=O)c2cccs2)cc1)c1ccccn1	.	-	?	?
COc1ccc(/C=C2\N=C(SC)SC2=O)cc1OC	-	-	-	-
COc1cc(/C=N/Nc2ccc(F)cc2F)cc(OC)c1O	-	-	2.3µM	5.8µM
CCOC(=O)c1ccc(NC(=O)C(CC)Sc2nc3ncccc3[nH]2)cc1 (stereo not given)	-	-	?	?
Cc1nc2ccccc2n1CCc1nc2c3ccccc3nc(=S)n2[nH]1	-	-	-	-
Cc1onc(-c2ccccc2Cl)c1C(=O)O/N=C(\N)c1ccc([N+](=O)[O-])o1	-	-	18µM	23µM
O=[N+]([O-])c1ccccc1CN1CCN(Cc2c[nH]c3ccccc23)CC1	.	-	2.9µM	3.7µM
CCn1c(=O)[nH]c2ccccc21	.	-	-	-
N#CC1=C(N)OC2=C(CCc3ccccc32)C1c1ccccc1Cl (stereo not given)	-	-	4.6µM	4.6µM
Nc1ncnc2c1ncn2[C@@H]1O[C@H](C(=O)N(CCC2=CCCCC2)CC2CC2)[C@@H](O)[C@H]1O	-	.	?	16.4µM
Cc1ccccc1N1CCN(C(=O)C2CCCCC2)CC1	-	-	-	?
N=c1c(S(=O)(=O)c2ccc(Br)cc2)cc2c(=O)n3ccccc3nc2n1Cc1ccco1	-	-	9.2µM	6.5µM
FC(F)(F)c1nc(NCc2cccnc2)c2ccccc2n1	.	-	?	23.1µM
COC(=O)c1ccc(C(C(=O)NC2CCCCC2)N(Cc2ccccc2)C(=O)Cc2cccs2)cc1 (stereo not given)	-	-	3.3µM	4.1µM
CCc1ccc(CN(C)C(=O)c2cc(COc3ccc(OC)cc3Cl)on2)nc1	-	-	?	29µM
COc1cc(CN2CCOc3ccc(CN4CCN(CCO)CC4)cc3C2)ccc1F	.	.	-[9.04 µM]	-
CC(C)OCCCNC(=O)c1cn(C)c2ccc(S(=O)(=O)N3CCCCCC3)cc2c1=O	-	-	-	-
SMILES	ClpP mod	TDP1 block	TDP1 cell CPT	DT40 TDP1 no CPT
CC(OCC(O)CN1CCN(S(=O)(=O)c2ccc(Cl)cc2)CC1)c1ccc(Cl)cc1 (stereo not given)	-	.	12µM	10µM
COC(=O)[C@@]12C[C@@H](CC(=O)N3CCN(C(=O)c4ccco4)CC3)C(=O)N(CCc3ccc(OC)c(OC)c3)C1=CCC(C)(C)C2	-	.	?	?
Cc1cccc(OCC(=O)Nc2ccc(O)c(-c3nc4ccccc4o3)c2)c1	-	.	?	?
O=C(NC1CCCCC1)C(c1ccc2ncccc2c1)N(Cc1ccccc1)C(=O)c1cccs1 (stereo not given)	-	-	?	18µM
O=C(NCC(=O)N1CCN(c2ccccc2O)CC1)c1ccco1	-	-	-	-
CN(C)S(=O)(=O)N1CCC(n2c(C(F)(F)F)nc3cccnc32)CC1	-	-	?	-
COc1ccc(OC)c(NC(=O)CN2CCCN(Cc3ccccc3Cl)S2(=O)=O)c1	-	-	?	23µM
C#CCOCCOCCOCCNc1nc(N2CCN(C(=O)[C@H](CCCCN)n3cc([C@@H](N)C(C)CC)nn3)CC2)nc(N2CCN(C(=O)[C@H](CCCCN)n3cc([C@@H](N)CC(C)C)nn3)CC2)n1 (stereo not given in full)	-	-	-	-
[O-]c1c[n+](-c2ccc(-[n+]3cc([O-])on3)cc2)no1	.	-	?	?
CCOC(=O)[C@]12CCC=C1N(Cc1ccccc1)C(=O)[C@H](CC(=O)NCCC(C)C)C2	-	.	21µM	?
Cc1cccc(C(=O)Nc2ccc3oc(-c4ccncc4)nc3c2)c1	-	.	21µM	12µM
Cc1ccccc1C(=O)N1CCN(S(=O)(=O)c2ccccc2)CC1	-	-	-	-
Cc1ccccc1Nc1c(F)c(F)c(F)c(F)c1C(=O)O	.	-	-	-
COc1ccc(CCNC(=O)C(=O)NCc2ccc(Cl)cc2)cc1OC	.	-	-	-
COc1ccc(C2CC(=O)C=C(NCCC(C)C)C2)cc1 (stereo not given)	-	-	?	15µM
CC(=O)NC(c1ccc(F)c(F)c1)c1nc(-c2cc3ccccc3o2)cs1 (stereo not given)	-	.	-	?
O=C(Nc1nc2ccccc2n1CCOc1ccccc1)c1ccco1	-	-	15µM	15µM
CCn1c(C)nc2cc(NS(=O)(=O)c3ccccc3)cc(C(=O)N3C[C@@H](C)O[C@@H](C)C3)c21	.	.	-	-
c1ccc(COc2ccc(OCCCN3CCCCC3)cc2)cc1	-	-	?	?
CC1(C)C=C2C(=NN(c3ccccc3)C(N)=C2C#N)CO1	.	.	13µM	?
O=C(N/N=C/c1ccncc1)c1nc(-c2ccccc2)n2c1CCCCC2	-	-	7.3µM	7.3µM
O=C(Nc1ccc2c(c1)OCCO2)C(=O)NC1CC1	.	-	-	-
CCN(CC)S(=O)(=O)c1ccc(N2CCOCC2)c(NC(=O)c2nn(C(C)C)c(=O)c3ccccc23)c1	-	.	10µM	5.2µM
O=C(CSC1=NS(=O)(=O)c2cc(F)ccc2N1)NCc1ccccc1Cl	-	-[0.505 µM]	-	-
CN(C)S(=O)(=O)n1cc(/C=C(\NC(=O)c2ccccc2Cl)C(=O)NCCCn2ccnc2)c2ccccc21	-	-	18µM	29µM
CC(=O)OCC1OC(n2c(-c3ccc(Cl)cc3)ccc(C#N)c2=S)C(OC(C)=O)C(OC(C)=O)C1OC(C)=O (stereo not given)	-	.	-	-
Cc1occc1C(=O)NCc1cccs1	-	-	-	-
O=C(Nc1cccc(F)c1)[C@H](CSCc1ccccc1)N1Cc2ccccc2C1=O	-	-	-	?
CC(CN1CCN(C)CC1)OC(=O)c1cccc(F)c1 (stereo not given)	-	.	-	-
